Screens from PubChem BioAssay.
The full list was thinned out, with hits kept by preference.
Pf Dd2 growth = qHTS Primary assay for Inhibitors of Plasmodium falciparum Dd2 growth in vitro. hit rate 4.3% among 120,000. AID 1347417, 2020. Potency, µM (top dose mostly 28.9 µM), for the others: top-dose activity, negative = inhibition, usual class: inhibitors. P. falciparum Dd2 growth, SYBR Green, 72 h; active = well fitted inhibition curve with a large enough effect;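 note: plate controls were DMSO vehicle for no effect and reference drug for full effect; nearly all actives have a fitted effect of over 65% in size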
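Infected erythrocytes (Dd2, 0.3% parasitemia, 2.5% hematocrit final) are added to compound in RPMI-1640/Albumax II medium, grown 72 h at 37C in low oxygen, then lysed with saponin/Triton-X containing SYBR Green and read by fluorescence.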
An asterisk follows results filed as active; i = inactive; [ ] = remark or other dose. Potency is the fitted concentration of half-maximal effect.

SMILES	Pf Dd2 growth
Cc1c(C(=O)OCC2CCCCC2)[nH]c2c1C(=O)CC(c1ccc(F)cc1)C2 (centres undefined)	-13%
Cc1ccc(S(=O)(=O)c2nnn3c2nc(N2CCCC2)c2sccc23)cc1	i
Cn1nc2n(c1=O)CCC(NC(=O)CCc1nc3ccccc3[nH]1)CC2 (centres undefined)	0%
CSc1ccc(NC(=O)c2cc(-c3ccc[nH]3)n[nH]2)cc1	13µM*
Cc1ncccc1C(=O)N1CC(Oc2ccccc2-c2nc(-c3ccccc3)no2)C1	11µM*
Cc1cccc(C(=O)Nc2ccccc2OCc2cc(=O)n3cc(C)ccc3n2)c1	10%
COc1cccc(CN2CCc3nc(N4CCN(C)CC4)[nH]c(=O)c3CC2)c1OC	28%[5.79 µM]
Cc1cc(C)cc(-n2c(SCC(=O)Nc3ccc4c(c3)OCO4)nc3c([nH]c4ccccc43)c2=O)c1	-16%
Cc1ccc(-n2nc(-c3c(C)nc4scc(CC(=O)N5CCCC5)n4c3=O)cc2C)cc1	i
Cc1cccc(-n2ncc3c(N4CCN(c5ccccc5)CC4)ncnc32)c1	44%
O=c1[nH]c(-c2ccccc2)nc2c1CCN(S(=O)(=O)c1ccc3c(c1)CCC3)C2	i
CC1Cn2cc(C(=O)Nc3cccc(C(F)(F)F)c3)c(=O)c3c(Cl)ccc(c32)O1 (centres undefined)	8%
CC(C)c1ccc(NC(=O)CCNS(=O)(=O)c2ccc3c(c2)oc(=O)n3C)cc1	-17%
Cc1cnc(CC2CCN(S(=O)(=O)c3ccccc3)C2)n1C(C)C (centres undefined)	3.2µM*
CCOc1ccc(CN2C(=O)c3ccccc3Sc3ccc(C(=O)N4CCN(C)CC4)cc32)cc1	0.13µM*
Cc1ccc(SCCN(C)c2cc(C3CC(O)C3)nc(N)n2)cc1 (centres undefined)	5.6µM*
CN(C(=O)Cn1c(=O)oc2ccccc21)C1CCc2nn(C)c(=O)n2CC1 (centres undefined)	20%
COc1ccc(C(=O)NC(C(=O)N2CCCC2)C2CCN(C(=O)c3ccccc3)CC2)cc1 (centres undefined)	-22%
O=C(c1ccc2c(c1)OCO2)N1CCC2(CC1)COc1ccccc1CN2	1.3µM*
CC(=O)N1CCC(Cc2ccc(C(=O)NCCCn3cccn3)cc2)CC1	i
Cc1cc(C)c(S(=O)(=O)c2nnn3c2nc(NCCCOC(C)C)c2ccccc23)c(C)c1	-20%
c1ccc(C(c2ccccc2)N2CCN(Cc3nc(-c4ccccn4)no3)CC2)cc1	-5%
O=c1[nH]c(N2CCOCC2)nc2c1CCN(Cc1ccc(F)cc1)CC2	23%[5.79 µM]
COc1cccc(CN2CCN3C(=O)N(C4CCCCC4)C[C@H]3C2)c1	-20%[44.1 µM]
CCC1Oc2ccc(NC(=O)Cc3ccc(F)cc3)cc2CN(Cc2cccc(OC)c2)C1=O (centres undefined)	4µM*
SMILES	Pf Dd2 growth
O=C(O)c1cnc(NCc2ccccn2)nc1-c1cccc(Cl)c1	17%
CS(=O)(=O)CC(O)c1cc2n(n1)CCN(Cc1ccc(Cl)s1)C2 (centres undefined)	-13%
COCCNC(=O)Cn1cnc2sc(C)c(S(=O)(=O)N3CCN(c4ccccc4OC)CC3)c2c1=O	4%
CC(=O)NC1(C)CCCN(Cc2cccc(Nc3ccncc3)c2)C1 (centres undefined)	-23%[44.1 µM]
COc1ccc(-c2noc(C(=O)O)c2[C@@H](C)NC(=O)C2CCCCC2)cc1	-21%[44.1 µM]
CCN1CCC(N2CC[C@@H]3C(=O)NCCCCCCN(Cc4ccncc4)[C@@H]3C2)CC1	4%
COCCOc1ccc(C(=O)N[C@@H]2CN(C(=O)NCc3ccccc3)CCC[C@H]2O)cc1	17%
COc1ccccc1Nc1cc(C(=O)NC2CCCC2)c2ccccc2n1	17%
O=C(Nc1ccc(Cl)cc1)c1ccc2c(c1)N(Cc1ccccc1)CCS2	4.5µM*
CCCN1CCC2(Cc3ccccc3CN(C(=O)CCNC(C)=O)C2)C1 (centres undefined)	15%
Cc1ccc(C)c(CSc2cn(CC(=O)N3CCCC3)c3ccccc23)c1	i
COCC(=O)Nc1nc2c(s1)C[C@@H]1[C@](C)(CO)[C@H](O)CC[C@@]1(C)[C@@H]2CC(=O)NC(C)C	i
Cc1cccc(CC(=O)N2CC(c3nnc(C(C)C)o3)C3(CCOCC3)C2)c1 (centres undefined)	9%
COc1ccc(-c2cc(C(=O)NC3CCNCC3)c3c(C4CCCN4)noc3n2)cc1 (centres undefined)	-1%
O=C(CSc1ccc2nnc(CCNS(=O)(=O)c3ccccc3)n2n1)Nc1ccccc1C(F)(F)F	i
OC1(CN2CCN(CCc3ccccn3)CC2)CCCNC1 (centres undefined)	-3%
COCC(=O)N[C@@H]1CN(Cc2ccc(O)cc2)CC[C@@H]1CO	13%
CCOC(=O)c1ccc(NC(=O)c2cnc3c(-c4ccc(F)cc4)c(C)nn3c2C)cc1	50%
CCOc1ccccc1NC(=O)c1c(NCc2ccc(C)o2)sc2c1CCCCC2	13µM*
